# Reference: PubChem BioAssay AID1117358 (Southern Research Institute, 2015)
# Screen size: about 2,300 compounds; about 160 (7%) were called active. A selection follows. Measured potencies and affinities stand elsewhere. A number with no mark means an inactive call. How the calls were made is not given here.
# Experiment: Vero cell cytotoxicity, dose response, cytotoxicity control for Vif-APOBEC3G degradation inhibitor project, Vero cells (AID 1117358)
# Conditions: CellTiter-Glo ATP luminescence, 72 h; series mostly up to 40 µM; viability: at the top concentration
row,Structure (SMILES),viability [%]
1,Cc1c(NS(=O)(=O)c2cccc(C(=O)NCc3ccncc3)c2)c(=O)n(-c2ccccc2)n1C,98.7
2,O=C(CCCc1ccccc1)N1CCN(c2ccc([N+](=O)[O-])cc2)CC1,95.2
3,Cc1ccc(-c2nc3s/c(=C\c4ccco4)c(=O)n3n2)cc1,98.8
4,O=C(NCC1CCCO1)c1cc(-c2ccco2)nc2ccccc12 (configuration not stated),101
5,CCCC(=O)Nc1cccc(-c2nc3ccccc3o2)c1,93.2
6,CCn1c(SCC(=O)n2nc(C)cc2C)nnc1-c1ccc2c(c1)OCO2,95.5
7,Cc1c(/C=N\NC(=O)c2csc3ccccc23)cnn1C,107
8,CN(CCOCCOc1ccc2ccccc2c1)Cc1ccccc1,80.2
9,Cc1cc(NC(=O)c2cncc(Br)c2)no1,94.7
10,O=C(O)c1cc(-c2ccc(N3CCOCC3)cc2)nn1-c1ccc(F)cc1F,98.9
11,CC(=O)C1=C(O)C(=O)N(Cc2ccco2)C1c1ccc(F)cc1 (configuration not stated),98.9
12,COc1ccc(N2C(=O)C3CCCN3C2c2ccc(C)cc2)cc1 (configuration not stated),97.8
13,Cc1[nH]c2ccccc2c1C(=O)CN1CCC(C(N)=O)(N2CCCCC2)CC1,95
14,Cc1[nH]c2ccccc2c1C(=O)Cn1c(=O)oc2ccccc21,94.9
15,Cc1nn(Cc2ccc(Cl)cc2)c(C)c1NC(=O)c1cc(-c2ccc3c(c2)OCO3)on1,83.2
16,Cc1nn(Cc2ccccc2)c(C)c1NC(=O)Cn1nc([N+](=O)[O-])c(Cl)c1C,101
17,CC1(C)Oc2ccc(C(=O)NC3CCCC3)cc2N(CC(=O)NC2CCCC2)C1=O,99.9
18,CCOc1ccc(N(CC(=O)NC(C)(C)C)S(=O)(=O)c2c(C)noc2C)cc1,96.2
19,Cn1nnnc1SCC(=O)NCc1ccco1,102
20,CN(C)S(=O)(=O)N1CCC(CCCC2CCN(S(=O)(=O)N(C)C)CC2)CC1,108
21,Cc1ccc(NC(=O)COc2ccccc2C(=O)Nc2ccccc2)cc1Cl,85.8
22,O=C(C/C=N/OCc1c(Cl)cccc1Cl)c1ccc(Cl)cc1,93.4
23,Cc1cc(C)cc(NCc2cc3c(cc2[N+](=O)[O-])OCO3)c1,85.9
24,O=C(Oc1ccccc1)c1cccc2cccnc12,82.5
25,CC(C)c1ccc(NC(=O)C(c2ccccc2)N2CCC3(CC2)OCCO3)cc1 (configuration not stated),104

row,Structure (SMILES),viability [%]
1,Oc1cccc(/C=N/c2c(-c3ccco3)nc3ccccn23)c1,95.3
2,CCC(c1nnnn1C(C)(C)CC)N(CCCO)Cc1cc2cc(C)cc(C)c2[nH]c1=O (configuration not stated),94.8
3,Cc1cccc(-n2c(Cc3cc(=O)[nH]c(=O)[nH]3)nnc2SCC(=O)NCC2CCCO2)c1 (configuration not stated),94.2
4,CC(NC(=O)c1cccs1)C(c1cccs1)N1CCN(Cc2ccccc2)CC1 (configuration not stated),103
5,CCOC(=O)c1c(NC(=O)c2cc(CC(C)C)on2)sc(C(C)=O)c1C,100
6,N#CC1=C(Nc2ccccc2)SC=C(c2ccc(Br)cc2)N=C1N1CCOCC1,91.6
7,Cc1nc2ccc(S(=O)(=O)N(C)CC(=O)N3CCc4ccccc43)cc2s1,100
8,COc1cccc(-c2nnc(SCC(=O)N3CCOCC3)o2)c1,102
9,CCOc1ccc(Cl)cc1S(=O)(=O)N1CCN(c2ccc(F)cc2)CC1,87.1
10,CCOc1ccc(C2=[N+]([O-])C(C)(C)N(O)C2(C)C)cc1,93.6
11,CC1=CC(C)(C)Nc2ccc(OC(=O)CN3C(=O)c4cccc5cccc(c45)C3=O)cc21,96.7
12,O=C(Oc1cccnc1)c1ccc(Cl)cc1,94.4
13,Cc1ccc(-c2ccc(CCC(=O)O)n2NC(N)=S)cc1,93.1
14,Cc1cc(-c2[nH]nc3c2C(c2cccc(O)c2)C(C#N)=C(N)O3)c(C)s1 (configuration not stated),96.6
15,CCC(C)C(NC(=O)[C@@H](NC(=O)c1ccccc1F)C(C)C)C(=O)OC (some centres not stated),105
16,C/C(=N\OC(=O)c1ccc(F)cc1)c1sc(-c2ccccc2)nc1C,95.6
17,Cc1ccc2cc(CN(Cc3nnnn3Cc3ccco3)CC3CCCO3)c(=O)[nH]c2c1C (configuration not stated),101
18,C=CCNc1nc2ccccc2nc1NS(=O)(=O)c1cccs1,92.6
19,COc1ccc(C(=O)NCc2cn3cccc(C)c3n2)cc1OC,98
20,CCOC(=O)C(NC(=O)NC1CCCCC1)(c1ccccc1)C(F)(F)F (configuration not stated),101
21,Cc1cc(C)cc(Nc2ccc(C(=O)O)cc2N)c1,105
22,S=C(Nc1cccc(Cl)c1)NC1CCCCC1,98.6
23,CCCNC(=S)NC1CCCC1,96.3
24,COc1ccc(C(=O)NCc2cccnc2)cc1OC,96.7
25,CC1CCN(C(=O)CCc2nc3cc(S(=O)(=O)N(C)C)ccc3n2C)CC1,96

row,Structure (SMILES),viability [%]
1,CCOC(=O)c1c(C)[nH]c(C(=O)OCC(=O)N2c3ccccc3CC2C)c1C (configuration not stated),92
2,COc1cc(C(=O)Nc2ccc(S(=O)(=O)NC(C)C)cc2)cc(OC)c1OC,91
3,COc1ccccc1C(=O)Nc1ccc(S(=O)(=O)Nc2cc(C)nc(C)n2)cc1,96.3
4,COc1cc(NC(=O)c2cc3nc(C)cc(C)n3n2)c(OC)cc1Cl,95.1
5,NC(=O)C[C@@H]1N[C@]2(C(=O)Nc3ccccc32)[C@@H]2C(=O)N(c3cc(C(F)(F)F)ccc3Cl)C(=O)[C@H]12,99.7
6,CCc1cc2cc(C)cc(C)c2nc1SCC(=O)N1CCN(C(=O)c2ccco2)CC1,99.1
7,COc1cc(C(=O)OCCN2CCCCC2)ccc1O,101
8,CCN1C(=O)c2ccccc2S(=O)c2ccc(C(=O)NC3CC3)cc21 (configuration not stated),97.5
9,Cc1cccc(C)c1NS(=O)(=O)c1c(C)[nH]c(=O)[nH]c1=O,95
10,CC(C)(C)NC(=O)COC(=O)c1cc(S(=O)(=O)N2CCCCC2)ccc1N1CCOCC1,92.4
11,CCN(CC)C(=O)CSCC(=O)Nc1ccccc1,90.6
12,CC(C)(C)OC(=O)N1CCCC1C(=O)N1CCc2ccccc21 (configuration not stated),107
13,CCOC(=O)CSc1nnc(CNC(=O)c2cccs2)n1CCc1ccccc1,103
14,CCN1CCc2c(C#N)c(NCc3ccccc3)nc(N(CC)CC)c2C1,98.3
15,Nn1c(SCC(=O)NC2CCCc3ccccc32)nnc1-c1cccs1 (configuration not stated),109
16,O=C(Cc1cc(=O)[nH]c(=O)[nH]1)NCC1CCCO1 (configuration not stated),98.5
17,O=C(NCc1ccncc1)c1ccc(Cn2cc(C(F)(F)F)ccc2=O)cc1,97.2
18,O=C(NCc1ccccn1)c1ccc(Cn2cc(Br)cn2)o1,98.8
19,O=S(=O)(c1ccc(OCc2nc3ccccc3s2)c(Cl)c1)N1CCOCC1,98.5
20,CCNc1nc(OCCNS(=O)(=O)c2cc(C)ccc2C)nc(N(C)C)n1,82.2
21,CC1Cc2ccccc2N1C(=O)C1CCN(S(=O)(=O)Cc2ccccc2)CC1 (configuration not stated),94.6
22,CCC(Cc1ccccc1)NC(=O)C1CCN(S(=O)(=O)c2c(C)noc2C)CC1 (configuration not stated),104
23,COC(=O)c1ccc(C)c(NS(=O)(=O)c2ccc(NC(C)=O)cc2)c1,89.2
24,O=C(CSc1nncs1)NC(=O)NCc1ccccc1,91.5
25,COc1ccc(S(=O)(=O)N(CC(=O)O)c2ccccn2)cc1,99.8

row,Structure (SMILES),viability [%]
1,CC(=O)c1ccc(NC(=O)c2ccc3nc(-c4ccco4)c(-c4ccco4)nc3c2)cc1,89.9
2,CCOc1ccc(-n2c(=O)c3c(C)c(C)sc3n(CC(=O)NCc3ccco3)c2=O)cc1,98.6
3,Oc1c(C(c2ccccc2)N2CCN(Cc3ccccc3)CC2)sc2ncnn12 (configuration not stated),97.7
4,CCOc1cc(C2NC(=O)NC(O)(C(F)(F)F)C2C(=O)c2ccccc2)ccc1OC (configuration not stated),101
5,COc1ccc(CSc2nnnn2C)cc1F,94.5
6,O=C(Nc1ccc2nc(-c3ccco3)c(-c3ccco3)nc2c1)N1CCCCCC1,105
7,O=C(O)CCN1CCOCC1,99.2
8,O=C(O)c1ccc(S(=O)(=O)c2ccc3c(c2)C(=O)N(Cc2ccco2)C3=O)cc1,101
9,COc1cc(NC(=O)c2nnn(Cc3ccc(SC)cc3)c2N)cc(OC)c1,82.5
10,O=C(CN1C(=O)NC2(CCCCCCC2)C1=O)NCc1cccs1,99.7
11,COCC(=O)Nc1sc2c(c1C(=O)OC)C(C(=O)OC)CC2 (configuration not stated),102
12,CCOC(=O)c1cc2sc(C)cc2n1CC(=O)N1CCN(C(=O)c2ccco2)CC1,94
13,COC(=O)Nc1sc2c(c1C(=O)NCc1ccco1)CCCC2,104
14,O=C(c1ccc2c(c1)OCCO2)C1CCN(C(=O)c2ccc(F)cc2)CC1,111
15,CN(C)c1ccc(/C=N\NC(=O)c2csnn2)cc1,92.2
16,Cc1cc(C(=O)Nc2c(C)cccc2C)n(-c2ccccc2)n1,106
17,CCOC(=O)C1CCN(S(=O)(=O)c2cccc(-c3cn4cccnc4n3)c2)CC1,99
18,COCc1nnc(NC(=O)c2ccc(S(=O)(=O)N(C)C3CCCCC3)cc2)o1,99.6
19,Cc1nnc(NC(=O)c2ccc(S(=O)(=O)N(C)Cc3ccccc3)cc2)o1,96.7
20,COc1ccc(C(=O)N2CCCN(C)CC2)cc1S(=O)(=O)N1CCCc2ccccc21,90.5
21,O=C(Nc1ccccc1F)c1ccc(S(=O)(=O)NCC2CCCO2)cc1 (configuration not stated),93.5
22,CCOC(=O)c1c(-c2cccs2)csc1NC(=O)CC(C)C,95.5
